Of roughly 7,900 targets only a part is listed; those with a hit were picked by preference. About 0.6% of all pairs of compound and target were hits.
Columns and labels:
Experiment in all cases: log2 fold change, soluble protein after heating vs DMSO (PISA); higher = thermal stabilisation; K562 cells, 10 uM, 30 min; active = over 0.2 and 3.5 SD of the protein, either way, in both replicates (recomputed)
[1] = compound: C1=CC=C(C=C1)[C@H](COC2=CC3=C(C=C2)NC(=O)N3)NC(=O)C4=CC=CN(C4=O)CC5=CC(=C(C=C5)F)F
Summary of the method: (§1)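 Values are thermal stability changes relative to control samples and are taken from duplicates. They are stated as log2 fold changes. Before quantification by TMTpro 16plex LC-MS/MS with equalised channel sums, K562 cells at 2×10^6 cells/mL were treated with 10 μM compound for 30 min, heated in aliquots for 3 min across 48°C-58°C, pooled, extracted in PBS with 0.5% NP-40 at 4°C, and centrifuged at 21,000xg for 90 min to give the soluble supernatant.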

[2] = compound: CC1=C(SC2=C1C(=N[C@H](C3=NN=C(N32)C)CC(=O)N)C4=CC=C(C=C4)Cl)C
Summary of the method: as §1

[3] = compound: CC1=C2C(=CC=C1)N=C(N(C2=O)C3=CC=CC=C3C)CN4C=NC5=C(N=CN=C54)N
Summary of the method: as §1

[4] = compound: Cc1sc2c(c1C)C(c1ccc(Cl)cc1)=N[C@@H](CC(=O)OC(C)(C)C)c1nnc(C)n1-2
Summary of the method: as §1

[5] = compound: c1ccc([C@@H]2C[C@H]2NC2CCNCC2)cc1
Summary of the method: as §1

Measured: log2 fold change

SPPL2B (UniProt Q8TCT7)
inactive: [1] 0.039 | [2] 0.132 | [3] 0.049 | [4] 0.024 | [5] -0.022

SLC29A3 (UniProt Q9BZD2)
Sequence of UniProt Q9BZD2 (Q9BZD2 whole entry, looked up): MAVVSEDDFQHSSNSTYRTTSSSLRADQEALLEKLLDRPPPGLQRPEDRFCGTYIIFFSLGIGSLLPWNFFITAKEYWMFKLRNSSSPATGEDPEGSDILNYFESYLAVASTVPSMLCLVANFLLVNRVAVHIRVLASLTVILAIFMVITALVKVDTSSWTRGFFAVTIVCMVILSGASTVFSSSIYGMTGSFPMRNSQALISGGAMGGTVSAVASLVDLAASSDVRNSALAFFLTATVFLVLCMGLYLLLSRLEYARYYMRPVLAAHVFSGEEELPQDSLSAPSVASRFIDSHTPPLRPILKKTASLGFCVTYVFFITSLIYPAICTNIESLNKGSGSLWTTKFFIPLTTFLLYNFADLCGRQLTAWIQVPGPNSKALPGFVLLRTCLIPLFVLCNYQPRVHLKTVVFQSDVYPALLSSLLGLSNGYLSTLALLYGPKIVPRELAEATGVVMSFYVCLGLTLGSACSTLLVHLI
inactive: [1] 0.036 | [2] 0.033 | [3] 0.044 | [4] -0.352 | [5] 0.139

SRXN1 (UniProt Q9BYN0)
inactive: [1] -0.02 | [2] 0.086 | [3] 0.117 | [4] -0.05 | [5] 0.086

STK11IP (UniProt Q8N1F8)
Sequence of UniProt Q8N1F8 (Q8N1F8 whole entry, looked up): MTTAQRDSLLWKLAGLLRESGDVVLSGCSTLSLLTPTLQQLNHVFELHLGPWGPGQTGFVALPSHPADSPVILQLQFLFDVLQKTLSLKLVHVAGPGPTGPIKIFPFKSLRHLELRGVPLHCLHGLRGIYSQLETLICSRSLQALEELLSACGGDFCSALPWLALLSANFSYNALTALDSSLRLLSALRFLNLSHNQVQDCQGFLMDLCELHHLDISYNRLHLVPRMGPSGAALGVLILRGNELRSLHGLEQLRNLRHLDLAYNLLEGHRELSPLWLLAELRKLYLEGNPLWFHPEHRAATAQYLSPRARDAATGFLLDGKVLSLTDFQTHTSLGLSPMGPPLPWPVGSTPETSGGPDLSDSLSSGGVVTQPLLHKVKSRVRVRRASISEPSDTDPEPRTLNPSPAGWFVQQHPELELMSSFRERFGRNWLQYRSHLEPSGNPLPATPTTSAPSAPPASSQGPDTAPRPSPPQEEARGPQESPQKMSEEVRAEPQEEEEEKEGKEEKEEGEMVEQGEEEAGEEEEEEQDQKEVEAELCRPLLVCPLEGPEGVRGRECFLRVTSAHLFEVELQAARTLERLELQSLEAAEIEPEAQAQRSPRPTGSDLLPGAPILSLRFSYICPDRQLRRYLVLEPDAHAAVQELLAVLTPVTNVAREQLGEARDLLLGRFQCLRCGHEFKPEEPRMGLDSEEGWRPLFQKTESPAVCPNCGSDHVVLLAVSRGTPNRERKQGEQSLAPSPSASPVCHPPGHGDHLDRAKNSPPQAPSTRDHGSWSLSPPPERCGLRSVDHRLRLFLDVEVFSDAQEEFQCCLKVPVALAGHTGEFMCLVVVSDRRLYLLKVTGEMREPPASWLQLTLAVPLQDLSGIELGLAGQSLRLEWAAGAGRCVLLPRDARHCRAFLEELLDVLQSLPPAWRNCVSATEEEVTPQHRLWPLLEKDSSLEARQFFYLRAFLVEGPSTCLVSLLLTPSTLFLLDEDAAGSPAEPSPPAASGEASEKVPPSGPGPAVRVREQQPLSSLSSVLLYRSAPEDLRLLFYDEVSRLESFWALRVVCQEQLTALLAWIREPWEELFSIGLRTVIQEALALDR
inactive: [1] 0.035 | [2] 0.026 | [3] -0.02 | [4] 0.05 | [5] -0.048

TLK1 (UniProt Q9UKI8)
inactive: [1] 0.007 | [2] 0.036 | [3] 0.036 | [4] -0.036 | [5] 0.018

SRP68 (UniProt Q9UHB9)
Sequence of UniProt Q9UHB9 (Q9UHB9 whole entry, looked up): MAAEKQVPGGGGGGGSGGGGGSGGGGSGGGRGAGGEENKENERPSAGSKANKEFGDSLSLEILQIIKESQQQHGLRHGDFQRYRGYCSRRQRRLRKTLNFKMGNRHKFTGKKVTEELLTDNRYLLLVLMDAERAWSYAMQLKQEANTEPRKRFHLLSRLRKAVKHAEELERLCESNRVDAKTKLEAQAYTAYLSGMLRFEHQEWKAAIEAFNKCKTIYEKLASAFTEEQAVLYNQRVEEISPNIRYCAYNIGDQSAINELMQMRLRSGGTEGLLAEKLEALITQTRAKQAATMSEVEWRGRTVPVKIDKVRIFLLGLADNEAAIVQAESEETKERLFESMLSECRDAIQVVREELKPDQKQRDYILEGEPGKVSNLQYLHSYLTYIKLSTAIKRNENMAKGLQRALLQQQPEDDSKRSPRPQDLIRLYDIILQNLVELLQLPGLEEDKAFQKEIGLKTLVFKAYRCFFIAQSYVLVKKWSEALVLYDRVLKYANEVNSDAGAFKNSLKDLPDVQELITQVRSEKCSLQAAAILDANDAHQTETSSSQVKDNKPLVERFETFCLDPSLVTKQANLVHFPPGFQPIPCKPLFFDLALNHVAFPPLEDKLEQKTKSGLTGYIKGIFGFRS
inactive: [1] -0.041 | [2] 0.022 | [3] 0.039 | [4] 0.092 | [5] -0.029

SRC isoform 2 (UniProt P12931)
Sequence of UniProt P12931 (P12931 whole entry, looked up): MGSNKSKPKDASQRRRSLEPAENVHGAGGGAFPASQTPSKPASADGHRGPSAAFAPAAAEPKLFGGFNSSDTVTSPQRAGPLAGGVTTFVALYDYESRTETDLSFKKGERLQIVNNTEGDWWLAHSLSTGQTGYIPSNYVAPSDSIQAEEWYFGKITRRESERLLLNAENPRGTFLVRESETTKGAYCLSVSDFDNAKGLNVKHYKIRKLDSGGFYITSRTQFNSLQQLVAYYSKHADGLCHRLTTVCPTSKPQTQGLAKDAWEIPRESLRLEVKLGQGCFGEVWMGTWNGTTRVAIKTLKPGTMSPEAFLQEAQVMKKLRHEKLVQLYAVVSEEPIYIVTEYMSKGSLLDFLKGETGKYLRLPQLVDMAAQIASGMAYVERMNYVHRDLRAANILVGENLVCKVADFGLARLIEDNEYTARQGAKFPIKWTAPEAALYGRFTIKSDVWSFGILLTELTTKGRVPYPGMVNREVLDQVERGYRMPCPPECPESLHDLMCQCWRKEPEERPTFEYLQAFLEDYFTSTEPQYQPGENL
inactive: [1] 0.016 | [2] 0.181 | [3] 0.125 | [4] 0.042 | [5] 0.003

SSR4 (UniProt P51571)
Sequence of UniProt P51571 (P51571 whole entry, looked up): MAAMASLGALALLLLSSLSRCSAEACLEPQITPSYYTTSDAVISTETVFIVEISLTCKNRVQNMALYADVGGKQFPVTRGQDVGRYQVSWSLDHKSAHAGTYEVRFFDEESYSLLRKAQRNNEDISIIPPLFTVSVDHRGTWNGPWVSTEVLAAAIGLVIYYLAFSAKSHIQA
inactive: [1] 0.045 | [2] 0.046 | [3] 0.002 | [4] -0.048 | [5] -0.018

SP1 (UniProt P08047)
inactive: [1] 0.002 | [2] -0.029 | [3] 0.016 | [4] 0.051 | [5] 0.02

TECR (UniProt Q9NZ01)
Sequence of UniProt Q9NZ01 (Q9NZ01 whole entry, looked up): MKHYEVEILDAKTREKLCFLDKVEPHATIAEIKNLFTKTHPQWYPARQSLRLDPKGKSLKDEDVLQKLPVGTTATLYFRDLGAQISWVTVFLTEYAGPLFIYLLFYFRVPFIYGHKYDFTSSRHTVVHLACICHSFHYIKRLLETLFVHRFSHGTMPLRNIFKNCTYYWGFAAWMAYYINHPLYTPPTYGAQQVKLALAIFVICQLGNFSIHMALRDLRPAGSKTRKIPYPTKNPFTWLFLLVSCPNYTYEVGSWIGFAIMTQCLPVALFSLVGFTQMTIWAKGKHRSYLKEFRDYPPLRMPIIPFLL
inactive: [1] -0.015 | [2] 0.049 | [3] 0.033 | [4] -0.046 | [5] 0

TEX30 (UniProt Q5JUR7)
Sequence of UniProt Q5JUR7 (Q5JUR7 whole entry, looked up): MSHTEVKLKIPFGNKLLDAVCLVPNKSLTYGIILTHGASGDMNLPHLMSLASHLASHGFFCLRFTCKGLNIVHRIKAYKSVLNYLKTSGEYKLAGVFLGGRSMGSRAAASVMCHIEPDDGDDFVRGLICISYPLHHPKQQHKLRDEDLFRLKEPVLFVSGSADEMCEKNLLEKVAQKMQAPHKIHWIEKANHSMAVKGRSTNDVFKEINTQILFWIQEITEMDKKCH
inactive: [1] -0.162 | [2] -0.141 | [3] 0.235 | [4] 0.12 | [5] 0.052

SYNE2 isoform 2 (UniProt Q8WXH0)
inactive: [1] 0.064 | [2] 0.055 | [3] 0.209 | [4] -0.004 | [5] 0.096

TIPRL (UniProt O75663)
Sequence of UniProt O75663 (O75663 whole entry, looked up): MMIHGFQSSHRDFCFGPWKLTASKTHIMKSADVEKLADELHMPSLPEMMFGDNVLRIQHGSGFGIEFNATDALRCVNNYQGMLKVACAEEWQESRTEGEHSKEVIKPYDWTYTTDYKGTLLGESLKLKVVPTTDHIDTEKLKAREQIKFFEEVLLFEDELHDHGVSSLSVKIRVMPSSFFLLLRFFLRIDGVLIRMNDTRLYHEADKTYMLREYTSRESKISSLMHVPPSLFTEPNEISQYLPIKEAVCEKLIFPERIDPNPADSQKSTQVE
inactive: [1] -0.078 | [2] 0.07 | [3] 0.083 | [4] 0.001 | [5] -0.007

SRP72 (UniProt O76094)
Sequence of UniProt O76094 (O76094 whole entry, looked up): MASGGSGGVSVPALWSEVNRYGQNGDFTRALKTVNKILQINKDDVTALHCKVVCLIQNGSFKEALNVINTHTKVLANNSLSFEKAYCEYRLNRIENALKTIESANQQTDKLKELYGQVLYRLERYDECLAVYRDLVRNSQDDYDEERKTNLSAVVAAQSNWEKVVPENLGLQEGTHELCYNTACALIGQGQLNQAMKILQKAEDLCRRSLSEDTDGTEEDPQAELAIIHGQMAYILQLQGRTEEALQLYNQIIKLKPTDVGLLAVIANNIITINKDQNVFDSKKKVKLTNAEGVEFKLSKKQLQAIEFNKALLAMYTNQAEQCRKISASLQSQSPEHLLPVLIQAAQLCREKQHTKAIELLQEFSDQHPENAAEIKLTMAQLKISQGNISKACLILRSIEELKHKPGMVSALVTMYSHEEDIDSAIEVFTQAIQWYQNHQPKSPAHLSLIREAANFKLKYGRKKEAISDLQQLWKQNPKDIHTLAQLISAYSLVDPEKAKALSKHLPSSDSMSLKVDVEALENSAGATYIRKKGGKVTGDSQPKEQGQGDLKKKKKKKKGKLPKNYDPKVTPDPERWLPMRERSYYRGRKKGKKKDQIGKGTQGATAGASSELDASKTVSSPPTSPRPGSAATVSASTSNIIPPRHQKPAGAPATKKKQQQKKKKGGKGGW
inactive: [1] -0.068 | [2] -0.016 | [3] 0.047 | [4] 0.097 | [5] -0.016

STAM2 (UniProt O75886)
inactive: [1] -0.015 | [2] 0.005 | [3] 0.014 | [4] 0.016 | [5] -0.001

SRI (UniProt P30626)
Sequence of UniProt P30626 (P30626 whole entry, looked up): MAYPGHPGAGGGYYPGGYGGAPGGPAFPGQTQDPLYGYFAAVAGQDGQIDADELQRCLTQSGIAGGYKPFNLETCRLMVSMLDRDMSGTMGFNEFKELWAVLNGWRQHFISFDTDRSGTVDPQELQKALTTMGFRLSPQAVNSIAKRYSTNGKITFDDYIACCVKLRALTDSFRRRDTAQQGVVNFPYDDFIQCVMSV
inactive: [1] -0.034 | [2] 0.111 | [3] 0.043 | [4] -0.093 | [5] -0.064

SLC7A6OS (UniProt Q96CW6)
Sequence of UniProt Q96CW6 (Q96CW6 whole entry, looked up): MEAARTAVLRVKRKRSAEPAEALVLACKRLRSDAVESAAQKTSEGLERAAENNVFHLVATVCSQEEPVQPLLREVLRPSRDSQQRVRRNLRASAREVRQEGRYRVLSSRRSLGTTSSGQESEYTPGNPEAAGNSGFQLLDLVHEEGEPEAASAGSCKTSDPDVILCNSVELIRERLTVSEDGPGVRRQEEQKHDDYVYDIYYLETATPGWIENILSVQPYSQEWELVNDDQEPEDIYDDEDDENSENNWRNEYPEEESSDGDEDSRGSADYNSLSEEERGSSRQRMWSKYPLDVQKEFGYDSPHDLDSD
inactive: [1] -0.026 | [2] -0.043 | [3] 0.03 | [4] 0.012 | [5] 0.032

TFB2M (UniProt Q9H5Q4)
inactive: [1] -0.019 | [2] 0.035 | [3] 0.103 | [4] -0.019 | [5] -0.022
